Compound activity from PubChem BioAssay.
A selection follows.
aSyn UTR act – Activators via SNCA 5'UTR binding, MLPCN | activity score, % (tested at 7.5 µM), hits read low | actives 7.1% (n = 300,000) | alpha-synuclein 5'UTR reporter, activators screen; in the data active = activity score below about -60%
Of the large screens only hits and unclear results are named; the others gave an inactive call.

Brc1ccc(-c2nc(-c3ccncc3)no2)o1	aSyn UTR act -188
COc1ccc(C/C(C)=N/NC(=S)Nc2ccccc2F)cc1	aSyn UTR act -151.8
Nc1nc(-c2ccccc2)nc2sc3c(c12)CCCC3	aSyn UTR act -139
CC1(C)Cc2c(c(N3CCOCC3)nc3sc(C(=O)Nc4ccccc4)c(N)c23)CO1	aSyn UTR act -74
Cc1cccc(C(=O)Nc2ccc(C(=O)/C=C/c3cccnc3)cc2)c1	aSyn UTR act -98.3
CCN(CC)Cc1c(O)ccc2c(=O)c(-c3ccccc3)coc12	aSyn UTR act -64.3
Cn1cc(Br)c(C(=O)NNC(=O)c2ccc(Cl)cc2)n1	aSyn UTR act -94
O=[N+]([O-])c1cc(-c2cnc3ccccc3n2)ccc1Oc1ccc(F)cc1	aSyn UTR act -149.6
Nc1c(C(=O)c2ccc(Cl)cc2)oc2ccccc12	aSyn UTR act -111.1
COc1ccc(OCc2cc(C(=O)N3CCCC(O)C3)no2)c2ccccc12 (stereo not drawn)	aSyn UTR act -104
CC(C)CC(=O)Nc1ccc2nn(-c3ccccc3)nc2c1	aSyn UTR act -178
CCCc1cc(C(=O)Nc2cccc(Cl)c2C)no1	aSyn UTR act -150.0
O=C(Nc1nc(-c2cc(Cl)sc2Cl)cs1)c1cccs1	aSyn UTR act -157.7
O=C(Nc1ccc(NC(=O)c2ccco2)cc1)c1ccc2c(c1)OCCO2	none
COc1ccccc1NC(=O)c1nc(S(=O)(=O)Cc2ccccc2)ncc1Cl	none
N/C(=N\OC(=O)c1ccoc1)c1ccc(Br)cc1	aSyn UTR act -111.1
O=c1oc(-c2ccc(Br)cc2)nc2ccccc12	aSyn UTR act -130
Cn1cnc2cc(NC(=O)c3cccs3)ccc21	aSyn UTR act -97
Fc1cccc(Cl)c1CN1CCN(c2nc3ccccc3s2)CC1	aSyn UTR act -198
COc1ccccc1Nc1nc2c(s1)CCC2	aSyn UTR act -68
C=CC(=O)Oc1ccc(N2Cc3ccccc3C2=O)cc1	aSyn UTR act -114
Cc1ccc2oc(-c3cccc(NC(=O)C4CCCO4)c3)nc2c1 (stereo not drawn)	aSyn UTR act -181
Cc1ccccc1NC(=S)Nc1ccc2cn[nH]c2c1	aSyn UTR act -104
c1ccc2sc(N3CCOCC3)nc2c1	aSyn UTR act -65
O=C(CN1C(=O)S/C(=C\C=C\c2ccccc2)C1=O)Nc1ccc(O)cc1	aSyn UTR act -150.0
CC(C)(C)OC(=O)N/N=C/c1cccc([N+](=O)[O-])c1	aSyn UTR act -129
Cc1nnc(Oc2ccccc2F)c2ccccc12	aSyn UTR act -93.9
O=C(Nc1ccc(-c2cnco2)cc1)c1ccccc1	aSyn UTR act -172
COc1cccc(NC(=O)c2cnc(SCC(=O)NCc3ccc4c(c3)OCO4)n(C)c2=O)c1	aSyn UTR act -82.2
COc1ccc(C(=O)O/N=C(\N)c2cccc(C)c2)cc1OC	aSyn UTR act -165
CC(=O)Nc1ccc2cc3ccc(NC(C)=O)cc3nc2c1	aSyn UTR act -73.3
COc1ccccc1N1CCN(C(=O)c2ccc(Cl)c(S(=O)(=O)NCc3ccco3)c2)CC1	aSyn UTR act -124
CCn1nc(C)c(/C=N/NC(=O)c2c[nH]c3ccccc23)c1C	aSyn UTR act -175
COc1cc(/C=N/N=C2/NC(=O)C(CC(=O)O)S2)ccc1OCc1cccc(Cl)c1 (stereo not drawn)	aSyn UTR act -184.9
Cc1ccc(-n2[nH]c(C)c(C=NCc3ccncc3)c2=O)cc1	aSyn UTR act -65
CC(C)N1C(=O)S/C(=C\c2ccc(-c3ccc(Cl)c(C(=O)O)c3)o2)C1=O	aSyn UTR act -127.7
Cc1ccc(-n2nnnc2Sc2ccc(S(=O)(=O)NCCN(C)C)cc2[N+](=O)[O-])cc1	aSyn UTR act -93
CCC(=O)Nc1cccc(NC(=S)NC(=O)c2ccc(Cl)cc2)c1	aSyn UTR act -150.9
CCCCOC(=O)Nc1ccc(C(=O)OC)cc1	aSyn UTR act -110
O=C(CSCc1ccco1)c1cccs1	aSyn UTR act -174
CN(C)c1ccc(C(CN)c2c[nH]c3ccccc23)cc1 (stereo not drawn)	aSyn UTR act -97
O=C(Nc1ccccc1O)c1ccc(NS(=O)(=O)c2cccc3cccnc23)cc1	aSyn UTR act -605
Fc1ccc(-n2nnc(-c3cccnc3)n2)cc1	aSyn UTR act -89.2
CCOc1ccc(NC(=O)c2nn(C)cc2Br)cc1	aSyn UTR act -154
O=C(NCc1cccnc1)c1ccc(-c2ccccc2[N+](=O)[O-])o1	aSyn UTR act -64.4
COc1ccc(C2=NN(C(C#N)c3ccc(OC)cc3)C(c3ccccc3)C2)cc1 (stereo not drawn)	aSyn UTR act -250
Cc1c(C(=O)OC(C)C)sc(N)c1C(=O)OC(C)C	aSyn UTR act -119.7
CCc1ccc(CCC(=O)Nc2ccccc2C(=O)O)o1	aSyn UTR act -85
CC(C)c1nc2oc3ccccc3c(=O)c2c(=O)n1-c1ccccc1	aSyn UTR act -324.5
CCN1CCN(C(=O)c2ccc(-c3nc4ccccc4s3)s2)CC1	aSyn UTR act -65.7
O=C(O)c1ccc(NC(=S)NC(=O)c2ccc3ccccc3c2)cc1	aSyn UTR act -64.2
Cc1cc(N/N=C/c2ccncc2)nc2ccccc12	aSyn UTR act -137
N#Cc1cc(C#N)c(N2CCN(c3cccc(Cl)n3)CC2)nc1N	aSyn UTR act -85
Cc1ccc(C(=O)CNc2ccc(Br)cc2)cc1	aSyn UTR act -71.4
CCc1c(C)sc(NC(=O)c2cccs2)c1C#N	aSyn UTR act -158
Cc1cc(NC(=O)c2cc(-c3ccco3)on2)nn1Cc1ccc(Cl)cc1	aSyn UTR act -71
CCCCCNc1nc(-c2ccccc2)cs1	aSyn UTR act -168.5
COc1ccc2c(c1)c1nnc(SC)nc1n2C	aSyn UTR act -68.2
C/C(=N\N=C\c1ccc(N(C)C)cc1)c1cccc([N+](=O)[O-])c1	aSyn UTR act -68
Cn1sc(NC(=O)c2cccc(Cl)c2)nc1=O	aSyn UTR act -118.2
COc1ccc(NC(=O)Nc2ccccc2F)c(C)c1	aSyn UTR act -97.8
N=c1c(S(=O)(=O)c2ccc(Br)cc2)cc2c(=O)n3ccccc3nc2n1C1CCCC1	none
O=C(NC(=S)NC1CCCCC1)c1ccccc1	aSyn UTR act -95
Cc1ccc(NC(=S)N2CCCCCC2)cc1	aSyn UTR act -94.3
CC(=O)c1ccc(NC(=O)CSc2nc(N3CCOCC3)nc(N3CCOCC3)n2)cc1	aSyn UTR act -73
COc1ccc(-n2c(C)cc(/C=C3\C(=O)NN(c4ccccc4)C3=O)c2C)cc1	aSyn UTR act -113
CC(C)COC(=O)Nc1nnc(Cc2ccccc2)s1	aSyn UTR act -97.5
COc1ccc(NC(=S)c2ccc3ccccc3n2)cc1	aSyn UTR act -70
COc1nc(C)nc2c1sc1nc3c(cc12)COC(C)(C)C3	aSyn UTR act -145.0
Cc1ccc(C(=O)N/N=C/c2ccc([N+](=O)[O-])s2)cc1	none
Cc1ccc(OCC(=O)Nc2ccccc2[N+](=O)[O-])c(Br)c1	aSyn UTR act -207
COc1ccc2oc(=N)c(C(=O)Nc3ccc(F)cc3)cc2c1	aSyn UTR act -97
CC1CCCC2(C1)NC(=S)c1c(sc3c1CCCC3)N2 (stereo not drawn)	aSyn UTR act -62.7
CCc1c(C)nc2ncnn2c1Nc1ccc(C(C)=O)cc1	aSyn UTR act -112
C(#CC1CCCC1)c1ccc2c(c1)COc1c3ccccc3nn1-2	aSyn UTR act -146
CCCCCC(=O)N/N=C(\C)c1ccc(NC(=O)c2ccco2)cc1	aSyn UTR act -107
COc1ccc(C(=O)CCc2ccccc2)c(O)c1	aSyn UTR act -107
CNC[C@H](CC1CCCCC1)NC[C@H](Cc1ccccc1)NCCC12CC3CC(CC(C3)C1)C2	none
